# Test results taken from the antibiotic and cytotoxicity screens of Wong et al. (2023).
# Among all 39,000 compounds or so, about 1,500 (3.8%) were called active. The full list was thinned out, with actives kept by preference.
# Tested on: HSkMC (human skeletal muscle cells)
# Experiment: cytotoxicity call (relative viability < 0.9)
# Conditions: 10 µM
row,SMILES,cytotoxicity call
1,COc1ccc(CN(C)C[C@@H]2OCCCC[C@@H](C)Oc3ccc(NC(=O)Nc4ccccc4)cc3C(=O)N([C@@H](C)CO)C[C@@H]2C)cc1,inactive
2,C[C@@H]1CCCCO[C@H](CN(C)Cc2ccc(C(F)(F)F)cc2)[C@H](C)CN([C@H](C)CO)C(=O)c2cc(NC(=O)Nc3ccc4c(c3)OCO4)ccc2O1,inactive
3,C[C@@H]1CCCCO[C@H](CN(C)C(=O)Nc2cccc3ccccc23)[C@@H](C)CN([C@H](C)CO)C(=O)c2cc(NC(=O)Nc3ccc(C(F)(F)F)cc3)ccc2O1,inactive
4,C[C@H]1CN([C@@H](C)CO)C(=O)Cc2cc(NC(=O)Nc3cccc4ccccc34)ccc2O[C@@H]1CN(C)Cc1ccc(C(F)(F)F)cc1,inactive
5,C[C@@H]1CCCCO[C@H](CN(C)C(=O)Nc2cccc3ccccc23)[C@@H](C)CN([C@@H](C)CO)C(=O)c2cc(NS(=O)(=O)c3cn(C)cn3)ccc2O1,inactive
6,Cc1noc(C)c1S(=O)(=O)Nc1ccc2c(c1)CC(=O)N([C@H](C)CO)C[C@H](C)[C@@H](CN(C)S(=O)(=O)c1cn(C)cn1)O2,inactive
7,CCOC(=O)[C@@](C)(N)Cc1ccc(O)c(O)c1,active
8,Cc1ccc(S(=O)(=O)Nc2ccc3c(c2)C(=O)N([C@H](C)CO)C[C@H](C)[C@H](CN(C)S(=O)(=O)c2ccccc2)O3)cc1,inactive
9,C[C@H]1CN([C@@H](C)CO)C(=O)Cc2cc(NC(=O)Nc3ccc(F)cc3)ccc2O[C@@H]1CN(C)Cc1ccc(Oc2ccccc2)cc1,inactive
10,Cc1noc(C)c1S(=O)(=O)Nc1ccc2c(c1)C(=O)N([C@@H](C)CO)C[C@H](C)[C@@H](CN(C)Cc1ccc(Oc3ccccc3)cc1)O2,inactive
11,COc1ccc(C#Cc2ccc3c(c2)[C@]2(C(=O)N3)[C@H](C(=O)N3CCc4cc(OC)c(OC)cc4C3)[C@H]3C(=O)O[C@H](c4ccccc4)[C@H](c4ccccc4)N3[C@@H]2c2ccc(O)cc2)cc1,inactive
12,C[C@@H]1CN([C@@H](C)CO)C(=O)c2cccc(NS(=O)(=O)c3cn(C)cn3)c2O[C@@H]1CN(C)S(=O)(=O)c1ccccc1,inactive
13,C[C@@H]1CCCCO[C@@H](CN(C)Cc2ccccc2)[C@H](C)CN([C@@H](C)CO)C(=O)c2cc(NC(=O)Nc3cccc4ccccc34)ccc2O1,inactive
14,C[C@H]1O[C@@H]2[C@H](O[C@@H]1C)N(S(C)(=O)=O)CCN2S(C)(=O)=O,inactive
15,C[C@@H]1CN([C@@H](C)CO)C(=O)c2cc(NC(=O)NC3CCCCC3)ccc2O[C@@H]1CN(C)C(=O)Nc1cccc2ccccc12,active
16,C[C@@H]1CN([C@@H](C)CO)C(=O)c2cc(NC(=O)NC3CCCCC3)ccc2O[C@@H](C)CCCCO[C@H]1CN(C)Cc1ccc(Cl)c(Cl)c1,inactive
17,C[C@H]1CN([C@@H](C)CO)C(=O)c2cccc(NS(=O)(=O)c3ccc(Cl)cc3)c2O[C@@H]1CN(C)Cc1ccc(C(F)(F)F)cc1,inactive
18,COc1ccc(S(=O)(=O)N(C)C[C@@H]2Oc3ccc(N(C)C)cc3CC(=O)N([C@H](C)CO)C[C@@H]2C)cc1,active
19,C=CC[C@@H](CC(=O)N(CCO)Cc1ccccc1)C(=O)N[C@H](COC(=O)[C@@H](CC=C)CC(=O)OC(C)(C)C)Cc1c[nH]c2ccccc12,inactive
20,C[C@H]1CN([C@@H](C)CO)C(=O)c2cccc(NC(=O)Nc3cccc4ccccc34)c2O[C@H]1CN(C)C(=O)Nc1ccc(C(F)(F)F)cc1,active
21,C[C@@H]1CCCCO[C@H](CN(C)Cc2ccccc2)[C@@H](C)CN([C@@H](C)CO)C(=O)c2cc(NC(=O)NC3CCCCC3)ccc2O1,inactive

row,SMILES,cytotoxicity call
1,C=CCNC(=O)[C@@H]1[C@H]2C(=O)O[C@H](c3ccccc3)[C@H](c3ccccc3)N2[C@H](c2ccccc2OCCO)[C@@]12C(=O)Nc1ccc(C#Cc3ccc(OC)cc3)cc12,inactive
2,COc1ccc(NC(=O)Nc2ccc3c(c2)C(=O)N([C@H](C)CO)C[C@H](C)[C@@H](CN(C)Cc2ccc(Cl)c(Cl)c2)OCCCC[C@@H](C)O3)cc1,inactive
3,C=CC[C@@H](CC(=O)N[C@H](CO)Cc1ccccc1)C(=O)NC[C@H](OC(=O)[C@@H](CC=C)Cc1ccc(F)cc1)c1ccccc1,active
4,COc1cccc(S(=O)(=O)N(C)C[C@@H]2Oc3ncc(-c4cccc(F)c4)cc3C(=O)N([C@H](C)CO)C[C@@H]2C)c1,inactive
5,CC=Cc1ccc2n(c1=O)C[C@@H]1[C@@H](CO)[C@H](C(=O)NCC3CC3)[C@H]2N1S(=O)(=O)c1cn(C)cn1,inactive
6,Cc1ccc(CN)cc1Cl,inactive
7,CC[C@@]1(O)C(=O)OCc2c1cc1n(c2=O)Cc2c-1nc1cc(F)c(C)c3c1c2[C@@H](N)CC3,active
8,COc1cc2c(cc1OC)CN(C(=O)[C@H]1[C@@H]3C(=O)O[C@@H](c4ccccc4)[C@@H](c4ccccc4)N3[C@@H](c3ccc(O)cc3)[C@]13C(=O)Nc1ccccc13)CC2,inactive
9,COc1ccc(CN(C)C[C@@H]2OCCCC[C@H](C)Oc3ccc(NC(=O)Nc4ccc(C(F)(F)F)cc4)cc3C(=O)N([C@@H](C)CO)C[C@H]2C)cc1,active
10,CC(C)NC(=O)N1Cc2cc(C(=O)NC3Cc4ccccc4C3)nc(-c3cccc(-c4cccnc4)c3)c2[C@H]1CCO,active
11,C[C@@H]1CN([C@@H](C)CO)C(=O)c2cc(NC(=O)Nc3ccc(C(F)(F)F)cc3)ccc2O[C@H]1CN(C)Cc1ccc(C(F)(F)F)cc1,active
12,c1ccc(-c2nn(-c3ccccc3)c3c2cnc2ccccc23)cc1,inactive
13,C[C@@H]1CN([C@@H](C)CO)C(=O)c2cccc(NC(=O)CCCCCC(=O)Nc3ccccc3N)c2O[C@H]1CN(C)Cc1ccc(-c2ccccc2)cc1,inactive
14,CN1CCN(C(=O)C[C@@H]2CC[C@@H]3[C@H](COc4ccc(NC(=O)C5CCCCC5)cc4C(=O)N3C)O2)CC1,inactive
15,C[C@H](CO)N1C[C@H](C)[C@@H](CN(C)C(=O)Nc2cccc3ccccc23)OCCCC[C@H](C)Oc2ccc(NC(=O)Nc3cccc4ccccc34)cc2C1=O,inactive
16,C[C@@H]1CCCCO[C@@H](CN(C)Cc2ccccc2)[C@H](C)CN([C@H](C)CO)C(=O)c2cc(NC(=O)Nc3ccc(C(F)(F)F)cc3)ccc2O1,inactive
17,Cc1noc(C)c1NC(=O)Nc1ccc2c(c1)CC(=O)N([C@H](C)CO)C[C@@H](C)[C@@H](CN(C)C(=O)Nc1cccc3ccccc13)O2,inactive
18,C[C@@H]1CN([C@H](C)CO)C(=O)Cc2cc(NC(=O)Cc3ccccc3)ccc2O[C@H]1CN(C)C(=O)Nc1cccc2ccccc12,inactive
19,C=CC[C@H](CC(=O)N(CCO)Cc1ccccc1)C(=O)N[C@@H](COC(=O)[C@H](CC=C)CC(=O)OC(C)(C)C)Cc1c[nH]c2ccccc12,inactive
20,Cc1ncc[nH]1,inactive
21,Nc1ncnc2c1ncn2[C@@H]1O[C@H](CO)[C@@H](O)[C@H]1O,inactive

row,SMILES,cytotoxicity call
1,C[C@@H]1CN([C@H](C)CO)C(=O)Cc2cc(NS(C)(=O)=O)ccc2O[C@@H]1CN(C)C(=O)Nc1ccc(F)cc1,inactive
2,C[C@H]1CN([C@@H](C)CO)C(=O)c2cccc(NC(=O)c3ccncc3)c2O[C@H]1CN(C)C(=O)Nc1ccc2c(c1)OCO2,inactive
3,COc1ccc(S(=O)(=O)N(C)C[C@@H]2OCCCC[C@@H](C)Oc3ccc(NC(=O)Nc4ccccc4)cc3C(=O)N([C@H](C)CO)C[C@H]2C)cc1,inactive
4,Cc1ccc(-c2ccc3c(c2)O[C@@H](CN(C)C(=O)NC(C)C)[C@@H](C)CN([C@H](C)CO)S3(=O)=O)cc1,inactive
5,Cc1noc(C)c1S(=O)(=O)Nc1ccc2c(c1)C(=O)N([C@@H](C)CO)C[C@H](C)[C@@H](CN(C)C(=O)Nc1ccc(C(F)(F)F)cc1)OCCCC[C@@H](C)O2,inactive
6,C[C@@H]1CN([C@H](C)CO)C(=O)c2cccc(NC(=O)NC3CCCCC3)c2O[C@@H]1CN(C)C(=O)Nc1ccc(C(F)(F)F)cc1,inactive
7,C[C@H]1CN([C@@H](C)CO)C(=O)c2c(c3ccccc3n2C)-c2ccccc2CO[C@H]1CN(C)C(=O)Nc1cccc(C(F)(F)F)c1,inactive
8,C[C@H]1CN([C@@H](C)CO)S(=O)(=O)c2ccc(/C=C/c3ccccc3)cc2O[C@@H]1CN(C)C(=O)CN1CCOCC1,inactive
9,O=C(Cc1ccncc1)Nc1ccc2c(c1)[C@@H]1C[C@H](CC(=O)N3CCc4ccccc4C3)O[C@@H](CO)[C@@H]1O2,inactive
10,CO[C@@H]1[C@@H](O[C@@H]2O[C@H](C)[C@@H](O[C@H]3C[C@@](C)(O)[C@@H](OC(=O)CC(C)C)[C@H](C)O3)[C@H](N(C)C)[C@H]2O)[C@@H](CC=O)C[C@@H](C)[C@@H](O)/C=C\C=C/C[C@@H](C)OC(=O)C[C@H]1OC(C)=O,inactive
11,Cc1ccc2sc(N(CCCN(C)C)C(=O)c3ccc(S(=O)(=O)N(C)Cc4ccccc4)cc3)nc2c1C,active
12,C[C@H](CO)N1C[C@H](C)[C@@H](CN(C)Cc2ccc(-c3ccccc3)cc2)Oc2ccc(NC(=O)Cc3cn(C)c4ccccc34)cc2C1=O,inactive
13,C[C@H](CO)N1C[C@H](C)[C@@H](CN(C)Cc2ccc(Cl)c(Cl)c2)Oc2ccc(NC(=O)Nc3ccccc3)cc2CC1=O,inactive
14,O=C(CN1CCOCC1)NCC[C@H]1CC[C@@H](NC(=O)Nc2ccccc2)[C@H](CO)O1,inactive
15,C/C=C/[C@@H](CCn1cc(CCO[Si](C(C)C)(C(C)C)C(C)C)nn1)[Si](C)(C)c1ccc(OC)cc1,inactive
16,C[C@@H]1CN([C@H](C)CO)C(=O)Cc2cc(NS(=O)(=O)c3ccc(Cl)cc3)ccc2O[C@H]1CN(C)C(=O)Nc1cccc2ccccc12,inactive
17,C[C@@H]1CN([C@H](C)CO)C(=O)c2cc(NC(=O)CCC(F)(F)F)ccc2O[C@@H](C)CCCCO[C@H]1CN(C)Cc1ccc(Cl)c(Cl)c1,active
18,COC(=O)C1=C(C)NC(C)=C(C(=O)NCCCN2CCC(c3ccccc3)(c3ccccc3)CC2)[C@@H]1c1ccc([N+](=O)[O-])cc1,inactive
19,CO[C@H](CN(C)C(=O)c1ccc2c(c1)OCO2)[C@H](C)CN([C@H](C)CO)S(=O)(=O)c1ccc(C)cc1,inactive
20,COc1ccc(CN(C)C[C@@H]2Oc3ccc(NS(=O)(=O)c4c(C)noc4C)cc3CC(=O)N([C@H](C)CO)C[C@H]2C)cc1,inactive
21,COc1ccc(S(=O)(=O)N[C@H]2C=C[C@H](CC(=O)NCCc3ccncc3)O[C@H]2CO)cc1,inactive
